Reference: PubChem BioAssay AID1259343 (VanderVen Lab, College of Veterinary Medicine, Cornell …, 2017)
In all, about 6,200 compounds went through this assay and about 2,900 (47%) were called active. Cut-off read from the data, not from the text of the source: active = inhibition above about 50%; inactive = the rest. The set was probably picked from earlier hits. This is one part of the list.

Experiment: Mycobacterium tuberculosis growth inhibition, primary screen (AID 1259343)
Details: inhibition: at 10 µM, active compounds read high; outcome: 10 uM

Compound | inhibition
O=c1cnc2ccccc2n1CCOc1ccc(Br)cc1 | 22.6% (inactive)
Cc1c(C(=O)NCc2ccc(Cl)c(Cl)c2)sc(=O)n1Cc1ccccc1F | -10.2% (inactive)
O=C(CCC(F)(F)F)N1CCCC(CCc2ccc(F)cc2F)C1 (stereo unspecified) | 66% (active)
Cc1ccc(NCCOc2ccccc2F)cc1-n1cnnn1 | 54.8% (active)
N#Cc1cccc(OCCN2CCCc3cc(F)ccc32)c1 | 36.8% (inactive)
FC(F)(F)c1ccc(-c2nc(CSc3nc4cc(Cl)ccc4o3)cs2)cc1 | 87.2% (active)
COc1ccc(CC(=O)Nc2cc(C)nn2-c2nc(C)cc(=O)[nH]2)cc1 | 101% (active)
CCOc1ccc(-c2nnc(SCC#N)o2)cc1 | -18% (inactive)
CCOc1cccc(OCCCOc2ccccc2C(C)=O)c1 | 92.5% (active)
O=C(NCc1ccc(Cl)cc1)c1cncn1-c1ccc(-c2ccc(F)c(F)c2)cc1 | -2.19% (inactive)
Cc1nccn1CC(O)Cn1c2ccc(Cl)cc2c2cc(Cl)ccc21 (stereo unspecified) | 66.4% (active)
Cc1cccc(-c2ccc(NC(=O)C3CCN(Cc4nccs4)CC3)cc2)c1 | 37.9% (inactive)
Fc1ccc(F)c(-c2csc(Nc3ccc4c(c3)OCCO4)n2)c1 | 22.8% (inactive)
O=C(CCc1nc(-c2ccncc2)no1)Nc1ccc(Oc2ccccc2)cc1 | 95.7% (active)
C=Cc1ccc(Cn2cc(C(=O)NCc3ccco3)sc2=O)cc1 | 7.16% (inactive)
CC1CC(=NNc2nc3ccccc3s2)CC(C)(C)C1 (stereo unspecified) | 23.3% (inactive)
CCCC1CCCC(=C\c2ccc(OC)cc2)/C1=N\OC(=O)NCC (stereo unspecified) | 57% (active)
CC(C)(C(=O)Nc1ccc(F)cc1)c1ccc2c(c1)OCCO2 | 57.4% (active)
Cc1ccc(Cl)cc1N1CCN(C(=O)c2ccc(=O)[nH]c2)CC1 | 32.4% (inactive)
c1ccc(CCc2cn(CC3COc4ccccc4O3)nn2)cc1 (stereo unspecified) | 55.8% (active)
O=C1N(Cc2ccccc2)C(c2ccc(C(F)(F)F)cc2)C1(F)F (stereo unspecified) | 79.7% (active)
O=C(CNc1ccc(Cl)cc1F)N1CCCc2ccccc21 | 50.7% (active)
CC(C)(O)C#Cc1ccc(C(=O)NCc2cnn(-c3ccc(F)cc3)c2)o1 | 36.3% (inactive)
O=C(O)c1c(NC(=O)C2CCCCC2)sc2c1CCC2 | 79.8% (active)
CCN(CC1COc2ccccc2O1)C(=O)NCc1sccc1C (stereo unspecified) | -23.5% (inactive)
Cc1nc(C)c(-c2ccc(SCc3c(F)cccc3Cl)nn2)s1 | 69.8% (active)

Compound | inhibition
CC1CC1c1ccc(CCC(=O)Nc2ccccn2)o1 (stereo unspecified) | 48.8% (inactive)
Brc1cc2c(cc1Cn1nnc(-c3cccs3)n1)OCO2 | -19.9% (inactive)
CN(Cc1nc2c(s1)CCCC2)C(=O)Cc1ccccc1O | 82.4% (active)
O=C(NC1=NCCS1)c1sc2cc(F)ccc2c1Cl | 5.48% (inactive)
Cc1ccc(Oc2ncccc2CNc2ncccn2)c(F)c1F | 23.9% (inactive)
NC(Cc1ccc(C(F)(F)F)cc1)c1csc(Nc2ccccn2)n1 (stereo unspecified) | 47% (inactive)
Cc1sc(-c2cccc(O)c2)nc1-c1ccccc1 | 23.1% (inactive)
CCOc1ccc(OCCOc2ccc([N+](=O)[O-])cc2)cc1 | 26.5% (inactive)
CCOc1ccc(CCN=C=S)cc1OCC | 97.5% (active)
CC(Oc1ccccc1)C(=O)Nn1cnc2c(cnn2-c2ccc(F)cc2)c1=O (stereo unspecified) | 70.4% (active)
Cc1ccc(-c2csc(-c3ccc(O)cc3)n2)s1 | 11.1% (inactive)
CNC(=O)c1cc(Oc2ccc(NC(=O)Nc3ccc(Cl)c(C(F)(F)F)c3)c(F)c2)ccn1 | 34.8% (inactive)
NC(N)=NN=CC(Cl)=Cc1ccccc1 | 85.8% (active)
c1cc(NC2CCCCCCC2)cc(-n2ccnc2)c1 | 56% (active)
Cc1ccc(OC(C)C(=O)Nc2ccc3c(c2)CCC3)cc1 (stereo unspecified) | 1.9% (inactive)
S=C(NNc1ccccc1)NC12CC3CC(CC(C3)C1)C2 | 84.2% (active)
Cc1cc(C(=O)N(CCCN(C)C)c2nc3ccc(Cl)cc3s2)nn1C | 30.6% (inactive)
CCCc1cc(=O)[nH]c(-n2nc(C)cc2NC(=O)C(CC)c2ccccc2)n1 (stereo unspecified) | 102% (active)
N#Cc1ccc(NCCc2cccc(F)c2)cn1 | 36.5% (inactive)
Cc1ccc(-n2nc(C)c3c(=O)c(C(=O)N4c5ccccc5CC4C)c[nH]c32)cc1 (stereo unspecified) | 54.2% (active)
Cc1ccccc1-c1nnn(Cc2cc(=O)n3c(C)cccc3n2)n1 | 32.9% (inactive)
c1ccc(Nc2ccc(OCc3nn[nH]n3)cc2)cc1 | 10.5% (inactive)
O=C(CCc1nnc(CCCCc2ccccc2)o1)NCC[C@@H]1C[C@@H]2C=C[C@H]1C2 | 78.5% (active)
CC1(Cc2ccccc2Cl)C(=O)Nc2c(Cl)ccc(Cl)c21 (stereo unspecified) | 20.4% (inactive)
Cc1cc(=O)[nH]c(-n2nc(C3CC3)cc2NC(=O)c2cccs2)n1 | 100% (active)
Cn1nnnc1SCc1nc(-c2cccc(C(F)(F)F)c2)no1 | -6.38% (inactive)

Compound | inhibition
Cc1ccc(C=NNC(=S)NC2CCCCC2)o1 | 101% (active)
CC(=O)/C(=N/Nc1ccc(C)cc1)N1CCOCC1 | 94.7% (active)
COC(=O)c1ccc(CN(Cc2cccc(OC)c2OC)C2CC2)o1 | 83.8% (active)
Nc1[nH]n(-c2ccccc2)c(=O)c1N=Nc1ccc2ncsc2c1 | -3.23% (inactive)
Cc1ccc(S(=O)(=O)c2nnc(-c3ccccc3)s2)cc1 | 58.3% (active)
CC(C)CNc1nnnc2c1sc1nc(N3CCOCC3)c3c(c12)CCCC3 | -4.41% (inactive)
CC(=NNc1ncnc2sc3c(c12)CCC3)c1cc2ccccc2o1 | 24.7% (inactive)
COc1c(N2CCNC(C)C2)c(F)cc2c(=O)c(C(=O)O)cn(C3CC3)c12 (stereo unspecified) | 98% (active)
O=S(=O)(NCc1ccc(Cl)cc1)N1CCCCCC1 | 10.6% (inactive)
CN(C)c1ccc(/C=C/C(=O)N(C)C2C3CC4CC(C3)CC2C4)cc1 (stereo unspecified) | 8.71% (inactive)
CC(C)(C)n1cccc(/C=N\NC(N)=S)c1=S | -2.91% (inactive)
FC(F)(F)c1ccc(Sc2ncccn2)nc1 | -12% (inactive)
CCCCCCSC1=C(C#N)C2(CCCC2)C(C#N)C(=O)N1 (stereo unspecified) | inactive
COc1c(Br)cc(Cl)cc1S(=O)(=O)NCCc1ccccc1 | 18% (inactive)
CC1CC1C(=O)NCc1ccc(Oc2ccc(F)cc2)cc1 (stereo unspecified) | -11.6% (inactive)
COc1ccc(C(N)c2csc(Nc3nncc4ccccc34)n2)cc1 (stereo unspecified) | 57.6% (active)
COCC(=O)Nc1nc2cc(C(F)(F)F)ccc2n1Cc1ccco1 | 62.6% (active)
Cc1noc(C)c1CN1CCN2C(C(=O)Nc3ccc(-n4cccc4)cc3)=COC2=NC1=O | 90.5% (active)
Cc1cc(C(C)(C)C)cc(C)c1CCN1CN(CCO)c2nc3ccccc3n2C1 | 66.6% (active)
O=C(Cc1cc(-c2ccc(F)cc2)on1)NCCC1=CCCCC1 | 36.7% (inactive)
Cn1ccnc1-c1nccn1Cc1ccc(CN2CCCC2)cc1 | -4.25% (inactive)
Cc1ccc(SCCC(=O)Nc2nnc(-c3cc(C)ccc3C)o2)cc1 | 74.8% (active)
O=C1OCC(CO)(CO)N=C1NNc1ccc(Cl)c(Cl)c1 | 87.5% (active)
O=C(C1COc2ccccc2O1)N1CCc2onc(-c3cccc(F)c3)c2C1 (stereo unspecified) | 10.6% (inactive)
Cc1ccc(C(C)C)cc1OCCCn1cnc2ccccc21 | 78.4% (active)
NC(=O)C1CCN(C(=O)CCC2CCCC2)CC1 | -28.4% (inactive)

Compound | inhibition
COc1ccc(-c2nc(CN3CCN(c4ccc(C)cc4C)CC3)c(C)o2)cc1 | 67.6% (active)
N#CCSc1nnnn1-c1ccc(O)cc1 | -12.8% (inactive)
COc1ccccc1CN(Cc1cccc(C(F)(F)F)c1)Cc1nc(C(=O)O)co1 | 9.16% (inactive)
O=C(c1cccs1)C1CCCN(Cc2nc(COc3ccccc3)no2)C1 (stereo unspecified) | 83.9% (active)
CC(=NN=c1sc2ccccc2n1C)c1ccco1 | 1.85% (inactive)
CCC1(C)Oc2ccccc2C2CC(c3ccccc3)=NN21 (stereo unspecified) | -17% (inactive)
CCCC1=NN(c2nc3ccccc3s2)C(=O)C1C(C)=Nc1ccc(C(=O)OCC)cc1 (stereo unspecified) | 98.8% (active)
CC(C)NC(=O)CC1(C(=O)Nc2ccc(-c3ccccc3)cc2)CCCC1 | 91.1% (active)
CCCCCn1c(=O)c2c(nc3n2CC(C)CN3C2CCCCC2)n(C)c1=O (stereo unspecified) | 92.2% (active)
OCC1(CCOc2ccccc2)CCN(Cc2cc3ccccc3o2)CC1 | 28.8% (inactive)
S=c1[nH]nc(Cc2ccccc2)o1 | -26.6% (inactive)
Cc1nc2ccccn2c1C(=O)OCc1cc(-c2ccco2)on1 | 33.3% (inactive)
CCn1cnc2cc(-c3ccc(Cl)cc3)sc2c1=O | 29.3% (inactive)
O=C(O)c1cccc(=O)n1CCOc1ccccc1Cl | 53.1% (active)
CCc1cc(=O)[nH]c(-n2nc(C)cc2NC(=O)C(C)(C)Oc2ccc(Cl)cc2)n1 | -31% (inactive)
O=S(=O)(NCCCCOc1ccc(Cl)cc1)c1cccc(F)c1 | 88.5% (active)
S=c1[nH]nc(COc2ccc(Cl)cc2)o1 | 91.8% (active)
O=C(NCCCc1ccccc1)c1cc(=O)c(OCc2ccccc2)co1 | 99.7% (active)
COc1cc(C(CC(=O)c2ccc(Cl)cc2)SCCO)cc(OC)c1OC (stereo unspecified) | 7.8% (inactive)
Cc1cc(=O)[nH]c(-n2nc(C)cc2NC(=O)C2c3ccccc3Oc3ccccc32)n1 | 100% (active)
COc1ccc(NC(=O)c2sc(=O)n(Cc3ccc(C)cc3)c2C)cc1 | 79.5% (active)
COc1ccc(CC(=O)N2CCC(c3nc(-c4ccc(Cl)cc4F)no3)CC2)cc1 | 89% (active)
Ic1ccc(OCCCn2cnc3ccccc32)cc1 | 70.5% (active)
